In PubChem BioAssay (NCI):
This is part of a sample that, as a whole, favours compounds with a hit. Of some 83,000 tested, about 20% had one in any assay.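 96-well plates, one dose, 48 hours. Percent growth reported; active if below 10.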 Active and inactive are the calls of the source.

Each molecule was assayed on HL-60(TB) leukemia (assay: NCI-60 one-dose screen, 48 h (100 = growth as untreated, 0 = no growth, -100 = all killed)). Details: 10 µM unless noted.
With `Cc1ccccc1NC(=O)Cc1csc2[n+]1C(=O)/C(=C/c1ccc([N+](=O)[O-])cc1)S2` the growth was 103% (inactive). In the case of `NS(=O)(=O)c1ccc(Nc2nc3n[nH]c(Nc4ccccc4)c3c(=O)[nH]2)cc1`, the growth is reported as 101% (inactive). In the case of `C=CCOc1cccc(/C=C/C(=O)c2sc(Nc3cccnc3)nc2C)c1`, the growth is reported as 43.3% (inactive). In the case of `CCN(CC)CCOc1ccc(/C(=C(\C)c2ccc(Cl)cc2)c2ccc(Cl)cc2)cc1`, the growth is reported as 41.4% (inactive). `c1ccc(C2=Nc3ccccc3SC2)cc1` was tested, and the growth was 107% (inactive). For `COc1ccc(-c2nc3sccn3c2-c2ccnc(NCCCNS(=O)(=O)c3ccc4ccccc4c3)n2)cc1`, the growth was 66.1% (inactive). In the case of `COc1ccc(-c2cn(Cc3ccc4c(Br)cc(Br)c(O)c4n3)nn2)cc1`, the growth is reported as 48.6% (inactive). In the case of `COc1cc(/C=C/c2cc(/C=C/c3ccc(O)c(OC)c3)n(C(=O)Nc3ccc(F)c(Cl)c3)n2)ccc1O`, the growth is reported as -28.9% (active). `CSc1nc2ccc(C)cc2cc1/C=N/O` was tested, and the growth was 91.6% (inactive). `COc1ccc(-n2nc(C)c3c(Nc4ccc(NC(=O)Nc5cccc(C(F)(F)F)c5)cc4)ncnc32)cc1` was tested, and the growth was -1.99% (active). For `CCSc1sc(-c2ccc(C)cc2)nc1[P+](c1ccccc1)(c1ccccc1)c1ccccc1`, the growth was -47% (active). `O=C1/C(=C/N2N=C(c3ccc(Cl)cc3)CC2c2ccccc2O)SC(=S)N1c1cccc(C(F)(F)F)c1` (centres undefined) was tested, and the growth was 52.2% (inactive). In the case of `O=S(=O)(NCCNc1cc(-c2c(-c3cccc(O)c3)nc3sccn23)ccn1)c1ccc(Br)cc1`, the growth is reported as 77.6% (inactive). For `Cc1ccccc1C1CC(=O)c2ccccc2C1C` (centres undefined), the growth was 98.6% (inactive). With `CC(=O)c1ccc(NC(=O)CSc2nnc(-c3cc(-c4ccc(C)cc4)nc4ccccc34)o2)cc1` the growth was 80.6% (inactive). With `CCOC(=O)Cn1nnc(-c2ccc(OCc3ccccc3F)cc2)n1` the growth was 102% (inactive). With `N#C/C(C(=O)c1ccccc1)=C1/C(=O)Nc2ccccc21` the growth was 106% (inactive). In the case of `Cc1ccc(C(=O)Nc2ccc(CN3CCN(C)CC3)c(C(F)(F)F)c2)cc1C#Cc1cncc2ncccc12`, the growth is reported as -65.1% (active). In the case of `CC[C@]12C=CCN3CC[C@@]4(c5ccc(OC)cc5N(C)[C@H]4[C@@](O)(C(=O)OC)[C@@H]1OC(=O)CCC[P+](c1ccccc1)(c1ccccc1)c1ccccc1)[C@@H]32`, the growth is reported as -53.1% (active). In the case of `C[C@]12CCc3nc(Nc4ccc(O)cc4)sc3C1=CC[C@@H]1[C@@H]2CC[C@]2(C)/C(=N/NC(N)=S)CC[C@@H]12`, the growth is reported as -4.61% (active). For `CC(=O)c1cc2c(N)c(C(=O)Nc3ccccn3)sc2nc1C`, the growth was 83.3% (inactive). `O=C(CC(C(=O)c1ccccc1)N1CCOCC1)c1ccccc1` (centres undefined) was tested, and the growth was 55.4% (inactive). `Nc1c(C(=O)Nc2cccc([N+](=O)[O-])c2)sc2nc3c(cc12)C(O)CCC3` (centres undefined) was tested, and the growth was 9.71% (active). In the case of `C#Cc1ccc(-n2c(/C=C/c3ccc4ccccc4n3)nc3ncccc3c2=O)cc1`, the growth is reported as -34.6% (active). With `Cc1cccc(NC(=O)Nc2ccc(-n3cnc4cc(-c5ccc(O)cc5)ccc43)cc2)c1` the growth was 8.69% (active). In the case of `Cc1cc(C)c(C(=O)c2cccs2)c(C)c1`, the growth is reported as 98.3% (inactive). With `COc1cnc2c(c1)C(=O)c1c-2n(CCCN2CCNCC2)c(=O)c2cc(Cl)ccc12` the growth was -44.9% (active). `COc1ccc(/C(C#N)=C/c2cccc(OC)c2OC)cc1` was tested, and the growth was 76.7% (inactive). With `COc1ccc(Cl)cc1Nc1nc(C(F)(F)F)ccc1C(=O)N/N=C/c1c(Cl)cccc1Cl` the growth was 48.4% (inactive). `N=C(N)c1ccc(-c2ccc(-c3ccc(F)cc3)s2)nc1` was tested, and the growth was -28% (active). `COc1cc(/C=C/C(=O)CC(=O)/C=C/c2ccc(OC(=O)C3C4CC5CC(C4)CC3C5)c(OC)c2)ccc1OC(=O)C1C2CC3CC(C2)CC1C3` (centres undefined) was tested, and the growth was 94% (inactive). With `NC1=CSC2=N/C(=C\c3ccc(Cl)cc3)C(=O)N12` the growth was 39.9% (inactive). For `OCCN1CCN(c2nc(Nc3ccc(-c4nc5ccccc5[nH]4)cc3)c3cn[nH]c3n2)CC1`, the growth was -65.8% (active). `COc1ncnc2c1ncn2C/C(Br)=C(\Br)CCl` was tested, and the growth was 47.1% (inactive). `O=C1c2c(c3c4ccccc4[nH]c3c3ccc4ccccc4c23)C(=O)N1CCN1CCNCC1` was tested, and the growth was 43.6% (inactive). For `Nc1ncnc2c1ncn2C1(CO)OCC(O)C(O)C1O` (centres undefined), the growth was 95.9% (inactive). In the case of `C[N+](C)(C)c1ncnc2[n-]cnc12`, the growth is reported as 103% (inactive). With `CCn1c(-c2cc3c([nH]c4ccccc43)c(-c3cccc(O)c3)n2)n[nH]c1=S` the growth was 4.16% (active). In the case of `Nc1nc(Nc2ccccc2SSc2ccccc2Nc2nc(N)nc(-c3cccs3)n2)nc(-c2ccsc2)n1`, the growth is reported as -7.94% (active).
